# According to the supplement of paper PMC10338343:
# ± gives the standard deviation.
# Test system: EfPiwi piRISC loaded with piRNA #1 (26 nt)
# Experiment: pre-steady-state target cleavage rate (min^-1); auxiliary factor: 500 nM Ephydatia muelleri Gtsf1; guide: piRNA #1 5'p-UGAGGUAGUAGGUUGUAUAGUAUCCA; MIWI and MILI are mouse PIWI proteins and EfPiwi is from a freshwater sponge; tags in brackets are library labels; higher = faster piRNA-guided slicing of the target
# In short: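 The pre-steady-state cleavage rate was calculated from a burst-and-steady-state fit. Data came from Cleave-'n-Seq, in which […] transcribed, DNA-blocked target RNA library was mixed with 1 nM active affinity-purified piRISC carrying one synthetic guide, with or without 500 nM GTSF1 partner protein, in HEPES–potassium acetate buffer at 33 °C for 0–8 or 0–960 min. Uncleaved targets were sequenced and normalised to depth and to weakly complementary targets, three trials were pooled, and k3 was capped at 0.0001 min^-1.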
row,Sequence,pre-steady-state target cleavage rate
1,GGAGACCUAUGUAUAGAACCUUCUACCUCA,< 0.0001
2,GGAGACGAUACUAUACAACCUUCUACCUGA,0.0056 ± 0.0024
3,GGAGAGGAUACUAUACAACCUUCUACCUGA,0.00393 ± 0.0023
4,GGAGACCAUUCUAUACAACCUUCUACCUCA,0.00336 ± 0.0032
5,GGAGAGGUUACUAUACAACCUAGUACCUCA,0.00366 ± 0.0015
6,GGAGACGAUACUAUACAACCUAGUACCUGA,0.00389 ± 0.001
7,GGAGACGAUAGUAAACAACCUACUACCUCA,0.00554 ± 0.004
8,GGAGUGGAUACUAUACAACCUUCUUCCUCA,0.00355 ± 0.0026
9,GGAGAGGAUACUAUACAACCUACUCCUCA,0.00473 ± 0.0025
10,GGAGAGGAUACUAAACAUCCUACUACCUCA,0.00524 ± 0.0024
11,GGAGAGGAUACUAUACAACCUAGUACGUCA,0.0044 ± 0.0019
12,GGAGACCAUACUAUACAACCUACAUGGAGA [g8:g23:cont:t1A],0.00382 ± 0.0038
13,GGAGUGGAUACUAUACAGACCUACUACCUCA,0.0116 ± 0.0053
14,GGAGACCUAUGAUAUCAACCUACUACCAUCA,< 0.0001
15,GGAGACCUAACUAUACAACCUACUUCCUGA,0.00376 ± 0.0037
16,GGAGACGAUACUAAACAUCCUACUACCUCA,0.00359 ± 0.0026
17,GGAGUGGAUACUAUACAACCUAGUACCACA,0.0035 ± 0.0016
18,GGAGACCAUACUAUACAACCUACUACCUCG [g2:g23:cont:t1G],0.0177 ± 0.0074
19,GGAGACGAUACAAUACAACCUACUACCACA,0.00392 ± 0.0029
20,GGAGAGGAAACUAUACAACCAACUACCUCA,0.00523 ± 0.0026

row,Sequence,pre-steady-state target cleavage rate
1,GGAGUGGAUACUAUACAACCUUCUACCUGA,0.00359 ± 0.0018
2,GGAGACCUAUCUAUACAACCUAGUACGUCA,0.00316 ± 0.0024
3,GGAGUAGGAUACUAUACAACCUACUACCUCA,0.0546 ± 0.019
4,GGAGUGGAUACUAUAUAACCUACUACCUCA,0.117 ± 0.045
5,GGAGUGGAUACUAUACAAACCUACUACCUCA,0.0643 ± 0.023
6,GGAGACCUAAACUAUACAACCUACUACCUCA,0.00974 ± 0.0047
7,GGAGACGAUACUAUACAACCUUACUACCUCA,0.00805 ± 0.0039
8,GGAGUGAGAUACUAUACAACCUACUACCUCA,0.0362 ± 0.015
9,GGAGACCUAACUAUACAACCUAGUACGUCA,0.00403 ± 0.0029
10,GGAGACCUAUGAAUAGAACCUUCUACCUCA,< 0.0001
11,GGAGAGGAUACUAUACAACCUACUUCGUCA,0.00697 ± 0.0031
12,GGAGACGAUACUAUUCAACCUACUUCCUCA,0.00413 ± 0.0031
13,GGAGACCAUACUAUACAACCUGACUACCUCA,0.00545 ± 0.0032
14,GGAGACGAUACUAUACUACCAACUACCUCA,0.0038 ± 0.0023
15,GGAGAGGAUACUAUACAACCAACUAGCUCA,0.00313 ± 0.0016
16,GGAGAGGAUACUCAUACAACCUACUACCUCA,0.0605 ± 0.024
17,GGAGACGAUACUAUAUAACCUACUACCUCA,0.0091 ± 0.0042
18,GGAGUGGAUACUAUACAACCUACUAGCUGA,0.00461 ± 0.0027
19,GGAGAGGAUACUAUACAACCUACUUCCUCA,0.00514 ± 0.0026
20,GGAGACCAUACUAUUACAACCUACUACCUCA,0.0115 ± 0.0046
